Only some compounds are listed: those with a hit (about 14% of all), similar ones and a draw of the others.
Pf growth 96h – Primary qHTS for delayed death inhibitors of the malarial parasite plastid, 96 hour incubation | P. falciparum luciferase reporter growth, 96 h | Potency, µM (highest dose often 28.7 µM), for the others: at the highest dose activity change, negative = inhibition, hits mostly inhibitors | 320,000 compounds, 6.9% hits | AID 504834, 2011; also: potency is read from the fitted curve at half-maximal effect
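96 h incubation, 37 C, 5% CO2, of luciferase-reporter P. falciparum-infected RBCs (2% hematocrit, 0.05% parasitemia final) with test compounds; endpoint luminescence.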
HCV inh – qHTS Assay for Inhibitors of Hepatitis C Virus (HCV); Huh7.5.1 HCVcc-Cre infection, luciferase reporter, 44 h; Potency, µM (series often up to 41.8 µM), without a hit: top-dose activity change, negative = inhibition, usual class: inhibitors; 340,000 compounds, 3.4% hits; AID 651820, 2012; also: potency is read from the fitted curve at half-maximal effect
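Seed cells (1,000/well) for 4 h; treat with compound and infect with HCVcc-Cre, moi about 0.5. Incubate 44 h, then detect luciferase activity.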
Pf growth 48h – Primary qHTS for delayed death inhibitors of the malarial parasite plastid, 48 hour incubation. 310,000 compounds, 5.9% hits. AID 504832, 2011. P. falciparum luciferase growth in erythrocytes, 48 h. Potency, µM (top dose mostly 28.7 µM), for inactives: at the highest dose activity change, negative = inhibition, hits mostly inhibitors; also: potency is read from the fitted curve at half-maximal effect
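Firefly luciferase activity from engineered P. falciparum reports growth; inhibitors lower the luminescent signal. Cultures contained 2% hematocrit erythrocytes at 0.1% final parasitemia.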
MARV entry inh – qHTS for inhibitors of binding or entry into cells for Marburg Virus. Marburg virus pseudotyped entry inhibition, cell reporter. Potency, µM (highest dose often 37.8 µM), for inactives: top-dose activity change, negative = inhibition, hits mostly inhibitors. 300,000 compounds, 1.8% hits; calls by dose curve; tested in HEK293 cells; also: potency is read from the fitted curve at half-maximal effect
HCMV inh – qHTS Assay for inhibitors of the human cytomegalovirus (HCMV) | HFF cells, HCMV-luciferase reporter, 72 h; active compounds read low | activity change, negative = inhibition, % at 57.5 µM | 410,000 compounds, 4.5% hits | AID 1259415, 2018; in the data active = activity change below about -60%; inconclusive = no clear call, values can overlap the other calls; inactive = above about -39%
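Cell-based, HFFs, 1000 cells/well, 16 h 37C; cpds in DMSO + HCMV-luc, MOI 1 PFU/cell; 72 h 37C; OneGlo luminescence after 5 min RT; norm. to buffer vs Salinomycin 10uM.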
Lassa entry inh – qHTS for Inhibitors of binding or entry into cells for Lassa Virus. Potency, µM (doses to about 37.9 µM), for inactives: at the top dose activity change, negative = inhibition, usual class: inhibitors. AID 540256, 2011. Lassa virus pseudotype entry inhibition, cell reporter. 300,000 compounds, 1.2% hits; calls by dose curve; tested in HEK293 cells; also: potency is read from the fitted curve at half-maximal effect; nearly all actives have a fitted effect of over 50% in size
The depositor's hits bear a star; i = inactive; ? = inconclusive; nt = not tested or not shown; ! = a repeat was not active; [ ] = dose if it differs, or a comment. Unless noted, calls follow the shape of the dose curve; as a rule, active = well fitted inhibition curve with a large enough effect; inconclusive = small, poorly fitted or top-dose-only effect, or another doubt; inactive = no such curve, though single readings can be large or run the other way. % is scaled to controls: 0 for no effect and ±100 for the full control effect.

SMILES | Pf growth 96h | HCV inh | Pf growth 48h | MARV entry inh | HCMV inh | Lassa entry inh
CCN(CC)C(=O)Cn1cnc2sc(C(=O)N3CCN(Cc4ccc5c(c4)OCO5)CC3)c(C)c2c1=O | ? | ? | -15.1% | -21.0%[46.1 µM] | -97.1* | ?
Cc1nn(CC(=O)NCc2cccs2)c(=O)c2nn(-c3ccccc3)c(C)c12 | -10.7% | -17.0% | 2.7% | 2.3%[46.1 µM] | -71.4* | 1.7%[46.1 µM]
N#CCCn1nc(-c2ccc(Cl)cc2)cc1Nc1ccccc1NC(=O)C(F)(F)F | 11.7µM* | -9.1% | -7.5% | 16.6% | 26.8 | 17.6%
CC(=O)Nc1ccc(S(=O)(=O)NCC(=O)NCCCc2ccccc2)cc1 | ? | 5.8% | ? | -5.3%[46.1 µM] | 7.7 | -15.3%[46.1 µM]
O=C(C=Cc1ccccc1)c1c[nH]c2ccccc2c1=O | nt | 11.2µM* | nt | ? | -77.2* | ?
O=C(Nc1nc2ccccc2[nH]1)c1ccc(OC(F)F)cc1 | -21.2% | ? | -23.0% | ? | 32.6 | ?
COc1cc(C=c2c3ccccc3n3c2cc(-c2ccccc2)[n+]3C)cc(OC)c1OC | nt | ? | nt | ? | -100.9* | 14.1µM*
N/C(=N\OC(=O)c1ccc(=O)n(Cc2ccc(Cl)cc2)c1)c1ccccn1 | 13.1µM* | -18.1% | 11.7µM* | nt | -37.6 | nt
Cc1ccc(-n2c(=O)[nH]c3cc(C(=O)NCCc4ccccc4)ccc3c2=O)cc1 | nt | nt | nt | -0.9%[46.1 µM] | -16.5 | -9.2%[46.1 µM]
O=C(CN(C(=O)c1csnn1)c1cccc2c1CCCC2)NCc1ccccc1 | 0.6% | -8.3% | -16.0% | -17.5%[46.1 µM] | -29.6 | ?
COc1ccc(OC)c(NC(=O)Cn2c(=O)n(Cc3nc(C)no3)c(=O)c3ccccc32)c1 | nt | nt | nt | nt | -6.7 | 21.2%[46.1 µM]
O=C(O)Cn1ccc2cc(S(=O)(=O)N3CCCCC3)ccc21 | nt | nt | nt | nt | 10.6 | nt
CCn1c(=O)cc(SCC(=O)NCc2ccco2)c2ccccc21 | ? | ? | 6.3% | ? | 4.3 | ?
COc1cc(OC)cc(OCC(O)Cn2cnc(-c3ccccc3)c2)c1 (stereo not drawn) | 0.8% | ? | 13.1µM* | -13.8% | -13.0 | 3.7%
Cc1onc(-c2c(Cl)cccc2Cl)c1C(=O)NC1CCCCC1 | 0.8% | 12.6µM* | -26.0% | ? | 2.5 | ?
CSc1ccc(C(=O)c2[nH]c(=O)[nH]c2C)cc1 | ? | 6.31µM*! | -11.9% | ? | -2.1 | -5.6%
O=C(COc1ccccc1)NCC(=O)N/N=C/c1cc(Br)ccc1OCc1ccccc1 | ? | ? | ? | 8.91µM* | 12.7 | ?
Cc1nnsc1-c1c(C(=O)Oc2ccccc2)c(C)nn1-c1ccccc1 | 13.1µM* | -17.1% | 9.28µM* | nt | -24.6 | nt
COc1cc2c(c3oc(-c4ccccc4)cc(=O)c13)C=CC(C)(C)O2 | ? | 1µM* | ? | nt | ? | nt
CC1CCCc2cc(OS(=O)(=O)C(F)(F)F)ccc2OC(=O)CC1 (stereo not drawn) | nt | nt | nt | nt | -4.5 | nt
CCn1c(SCc2ccc(F)cc2)nc2c(c1=O)SCC2 | ? | 10.6% | ? | ? | -23.1 | -11.5%
Cc1ccc(C(=O)N/C(=C\c2ccc(Cl)cc2)C(=O)NCCCN2CCOCC2)cc1 | -19.9% | ? | -10.0% | ? | -22.6 | 11.1%
N/C(Cc1ccc(Cl)cc1)=N\OC(=O)Cc1ccc([N+](=O)[O-])cc1 | 75.7% | 21.4% | 6.1% | 4.5% | -12.8 | ?
c1ccc2c(c1)OCC(CNc1ncnc3sccc13)O2 (stereo not drawn) | ? | 1µM* | -23.4% | ? | -63.3* | -31.0%
CCNC(=O)Cn1c(=O)c2c(ncn2Cc2ccccc2)n(Cc2ccccc2)c1=O | 1.04µM* | 26.9% | ? | 12.0% | -15.8 | -4.8%
SMILES | Pf growth 96h | HCV inh | Pf growth 48h | MARV entry inh | HCMV inh | Lassa entry inh
O=C1NC2(C=Cc3c(ccc4ccccc34)O2)Oc2ccccc21 (stereo not drawn) | 2.6% | ? | -1.7% | -21.1% | nt | 3.8%
Cc1ccc(-c2csc(N(C)C(=O)c3c(C)nn(-c4ccccc4)c3Cl)n2)cc1 | ? | -23.6% | 11.7µM* | ? | -34.9 | 7.6%
COc1ccc2cc(CNc3ccccc3)c(=O)n(CC(=O)Nc3ccc(C)cc3C)c2c1 | nt | nt | nt | nt | -32.9 | ?
O=C(NC(c1ccc(F)cc1)c1ccc2ccccc2n1)C1CCN(CCOc2ccc(Cl)cc2)CC1 (stereo not drawn) | nt | nt | nt | nt | -10.1 | nt
Cc1cc(C)cc(NC(=O)N2CCN(c3cc(-c4noc(C)n4)ccc3C)CC2)c1 | nt | nt | nt | nt | ? | -13.3%[46.1 µM]
O=C(c1ccccc1)N1CCC(c2nc3c(nnn3Cc3ccccc3Cl)c(=O)[nH]2)CC1 | 8.28µM* | 15.6% | nt | -14.8% | 15.9 | ?
CCOC(=O)c1c(C)n(-c2ccccc2)c2ccc(OC(=O)c3cccc(C)c3)cc12 | nt | nt | nt | nt | -5.5 | 11.7%[46.1 µM]
CC(O)c1nc2cc([N+](=O)[O-])ccc2n1Cc1ccccc1 (stereo not drawn) | -13.9% | -21.5% | 13.1µM* | nt | -32.3 | nt
CCC(C(=O)Nc1cc(OC)c(NC(=O)c2ccccc2)cc1OC)c1ccccc1 (stereo not drawn) | ? | 11.2µM* | -16.1% | 0.9%[46.1 µM] | 4.3 | ?
O=C(CCC1N=C2c3ccccc3N=C(SCc3ccccc3Cl)N2C1=O)NCCc1ccccc1 (stereo not drawn) | nt | nt | nt | 22.0%[46.1 µM] | 12.9 | 2.7%[46.1 µM]
Cc1ccc(OCC(=O)Nc2cc(-c3nn4c(C)nnc4s3)ccc2C)cc1 | 7.38µM* | -4.7% | ? | nt | -9.0 | nt
COc1cccc(CNC(=O)N2CCN(S(=O)(=O)c3ccc(Cl)cc3)CC2)c1 | -63.4% | -6.3% | -15.6% | -8.8%[46.1 µM] | -60.7* | 18.1%[46.1 µM]
Cc1cc(NC(=O)c2cc(-c3ccncc3)nc3ccccc23)ccc1Br | nt | 8.91µM* | nt | ? | -13.9 | ?
COC(=O)c1c(-c2ccc(OC)cc2)oc2ccc(-c3cc(OC)c(OC)c(OC)c3)cc12 | nt | ? | nt | nt | 0.3 | nt
COc1ccc(/C=C/C(=O)c2cc(F)ccc2OC(=O)c2ccccc2OC)cc1OC | ? | ? | ? | ? | -97.4* | ?
N/C(Cc1ccc([N+](=O)[O-])cc1)=N\OC(=O)c1ccc([N+](=O)[O-])cc1 | 8.3% | ? | nt | 5.4% | -7.3 | -0.8%
O=C(CN1CCC(NC(=O)Cc2ccccc2)CC1)Nc1ccccc1Br | ? | ? | -10.9% | 7.0% | -63.5* | ?
Cc1ccc(NC(=O)c2nnn(-c3cccc(C(F)(F)F)c3)c2N)cc1 | 11.7µM* | 8.2% | 21.6% | 10.7%[46.1 µM] | -28.0 | -21.1%
O=C(N/N=C/c1cccc(Oc2ccccc2)c1)c1ccc(O)cc1O | ? | 6.0% | 32.9% | 1.5%[46.1 µM] | -34.3 | 9.5%[46.1 µM]
CCOC(=O)c1c(-c2ccc(OC)cc2)oc2ccc(OCc3ccc(Br)cc3)cc12 | nt | nt | nt | 11.7%[46.1 µM] | 23.7 | 16.7%[46.1 µM]
CCCC(=O)NC(c1ccccc1)c1ccc2cccnc2c1O (stereo not drawn) | ? | 2.82µM* | 2.33µM* | ? | -101.6* | ?

Screens (PubChem BioAssay)
